Reference: PubChem BioAssay AID1220 (Sanford-Burnham Center for Chemical Genomics, 2008)
Out of some 190,000 compounds screened, about 1,300 (0.68%) were called active. No stated cut-off is given here; in the data, active means inhibition above about 50%; inactive means the rest. The entries come from a sample that favours actives as a whole.

These compounds were tested against Mannose-6-phosphate isomerase (Homo sapiens) (UniProt P34949) (assay: human PMI inhibitors, high substrate, primary screen, biochemical, fluorescence intensity, high mannose 6-phosphate (AID 1220)). Conditions: recombinant PMI enzyme, coupled fluorescence intensity; at 20 µM; hits give high values.
Sequence of Mannose-6-phosphate isomerase (Homo sapiens) (P34949 whole entry, looked up): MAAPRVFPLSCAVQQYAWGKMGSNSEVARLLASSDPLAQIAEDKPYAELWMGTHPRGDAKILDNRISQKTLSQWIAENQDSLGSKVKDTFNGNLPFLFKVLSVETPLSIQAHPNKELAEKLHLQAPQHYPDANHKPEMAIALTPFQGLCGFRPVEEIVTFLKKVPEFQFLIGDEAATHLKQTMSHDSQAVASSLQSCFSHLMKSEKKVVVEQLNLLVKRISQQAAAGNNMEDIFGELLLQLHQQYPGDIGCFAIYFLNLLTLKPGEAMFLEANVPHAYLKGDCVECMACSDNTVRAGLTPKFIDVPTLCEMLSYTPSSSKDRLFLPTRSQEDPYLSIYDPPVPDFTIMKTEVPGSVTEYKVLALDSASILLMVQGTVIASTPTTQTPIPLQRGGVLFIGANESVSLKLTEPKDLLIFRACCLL

inhibition, inactive:
Cc1ccc(SCCNC(=O)CN(c2ccc3c(c2)OCO3)S(C)(=O)=O)cc1 13.2%, COc1cc(NC(=S)Nc2cccc(C)n2)cc(OC)c1OC -3.5%, COc1ccc(CNC(=O)C(c2ccncc2)N(C(=O)Cc2cccs2)c2ccccc2)cc1 (centres undefined) 1.9%, CC1(c2ccccc2Cl)NC(=O)N(CC(=O)NCc2ccco2)C1=O (centres undefined) -3%, CC(C)Oc1ccc(C(CC(=O)O)n2cnnn2)cc1 (centres undefined) 2%, Cc1nn(-c2nc3ccccc3s2)c(N)c1-c1ccc(Cl)cc1 -4.7%, CCN(CC)c1ccc(/C=N/NC(=O)c2c[nH]c3ccccc23)cc1 21.6%, CCSc1nc(C(F)(F)F)cc(=O)n1-c1ccccc1 -9.6%, Cc1cccc(-n2nnc3c(=O)n(CC(=O)Nc4cc(C)on4)cnc32)c1 -4.2%, Cc1ccc(C(=O)OCC(=O)Nc2ccccc2C(F)(F)F)cc1S(=O)(=O)N1CCOCC1 3.2%, O=C(CCc1ccc(S(=O)(=O)NCCc2ccccc2)cc1)Nc1ccc2c(c1)OCCO2 -3.2%, O=c1c2ccccc2ncn1CCOc1ccccc1[N+](=O)[O-] -2.8%, COc1ccc(S(=O)(=O)Nc2ccc(O)c(Sc3ncn[nH]3)c2)cc1 13%, O=C(CN(C(=O)CNS(=O)(=O)c1ccccc1)c1ccc2c(c1)OCCO2)NCc1ccco1 -2.1%, CCOC(=O)N1CCN(C(=O)CS(=O)(=O)c2cn(Cc3ccccc3Cl)c3ccccc23)CC1 3.6%, N#Cc1c(N)n(-c2ccccc2)c(=O)c2cc([N+](=O)[O-])ccc12 36.6%, C=CCc1cccc(C=Nc2ccc(Br)cc2)c1O -8.2%, CCC(=O)N1CCN(c2ccccc2NC(=O)Cc2ccccc2)CC1 3.5%, Cc1cc(C)c2ccc(N)nc2c1O 26%, CCOC(=O)c1c(C)n(C)c2ccc(O)c(CN3CCCCC3)c12 8.7%, CC1CCCCC1N1CCN(C(=O)c2cccc(F)c2)CC1 (centres undefined) -10.5%, CC(C)c1ccc(NC(=O)COc2ccccn2)cc1 4.4%, O=[N+]([O-])c1ccc(COc2cccc(CNc3ccc(Br)cc3)c2)cc1 19.9%, CCCn1cc(S(=O)(=O)CC(=O)Nc2ccc(OCC)cc2)c2ccccc21 17.3%, COCc1c(C#N)c(NCCc2ccc(F)cc2)nc(C)c1[N+](=O)[O-] 9.3%, CC(CCc1ccccc1)NC(=O)C(=O)N1CCOCC1 (centres undefined) 0.1%, Cc1c(NC(=O)C2CCCO2)cccc1[N+](=O)[O-] (centres undefined) 0.2%, COc1ccc(N2C(=O)N(Cc3cccc(F)c3)c3ccccc3S2(=O)=O)cc1 0.3%, COc1ccc(CCNC(=O)C(=O)NCC2OCCN2S(=O)(=O)c2ccc(Br)cc2)cc1OC (centres undefined) -12.7%, CCOc1cc(N2CCOCC2)c(OCC)cc1NC(=O)c1ccc(NC(C)=O)cc1 26.1%, O=C(/C=C\c1ccco1)Oc1cccc2cccnc12 34.3%, Cc1ccc(C(=O)NC(=S)Nc2cccc(NC(=O)c3ccccc3)c2)cc1[N+](=O)[O-] 0.9%, COc1ccc(NC(=O)c2ccc3snnc3c2)cc1 -1.3%, Cn1c(SCC(=O)Nc2cccc(Br)c2)nnc1-c1cc2ccccc2o1 -14.1%, O=C(N/N=C/C=C\c1ccccc1[N+](=O)[O-])c1ccccn1 13.1%, COc1ccccc1C(=O)N/N=C/c1cnc2ccccc2n1 -4.4%, CCN(CC(=O)NCc1cccs1)C(=O)CCc1c[nH]c2ccccc12 8.8%, CCNC(=O)/C(=C\C=C\c1ccccc1)NC(=O)c1ccc(Br)o1 -11.4%, COc1cc2ccnc(Cc3cccc(OC)c3OC)c2cc1OC 44.9%, COc1cc(OC)cc(-c2nc(-c3cccs3)no2)c1 10.1%, Cc1cccc(-n2[nH]c3c4c(ccc3c2=O)C(=O)c2ccccc2C4=O)c1 26.4%, COCCNC(=O)Cn1nc(C(F)(F)F)cc1C 21.9%, O=C(Nc1ccccc1)C1=C[C@H](c2ccc3c(c2)OCO3)C[C@H](OCCCCO)O1 12.1%, COc1ccc(C=O)cc1COc1ccccc1F 8.1%, CC(=O)N1c2ccccc2C(C)(C)C2CCC(C)CC21 (centres undefined) -3.5%, CS(=O)(=O)N(CC(=O)N1CCOCC1)c1ccc2c(c1)OCO2 1.8%, O=S(=O)(Nc1ccc(N2CCCCC2)cc1)c1ccccc1 0.6%, CCOC(=O)C1=C(C)OC(N)=C(C#N)C1c1ccc(C)o1 (centres undefined) -3.7%, CSc1nc(Cl)cc(Nc2ccccc2N)n1 -3%, N#CC1=C(N)OC2=C(C(=O)CCC2)C1c1ccsc1 (centres undefined) -1.2%, CCC(C)NCCOCCOc1ccc(C)cc1Br (centres undefined) 0.7%, COc1ccc(N2CCN(/C(=N\S(=O)(=O)c3ccc(C)cc3)Nc3nc(C)cc(C)n3)CC2)cc1 -1.1%

inhibition, active:
Cc1c(NC(=O)CN2CCN(c3ccc(O)cc3)CC2)c(=O)n(-c2ccccc2)n1C 53%, CCCc1[nH]n(-c2nc3ccccc3s2)c(=O)c1C=NCC1CCCO1 (centres undefined) 51%, COc1ccccc1-c1coc2cc(OC(=O)/C=C/c3ccccc3)ccc2c1=O 57.1%, CN(C)CC/C=C1/c2ccccc2Sc2c(O)cc(Cl)cc21 50%, O=C(Nc1cccc(N=Cc2cc(Br)cc(Br)c2O)c1)c1ccco1 53.4%, CCOC(=O)c1c(OCC)[nH]c2c1cc(O)c1ccccc12 54.7%, O=C1NC(c2ccc(-c3ccccc3[N+](=O)[O-])o2)C(C(=O)c2ccc(Cl)cc2)C(O)(C(F)(F)F)N1 (centres undefined) 50.3%, COC(=O)Nc1cccn(Cc2c(Cl)cccc2Cl)c1=O 58.7%, Cc1cc2cc(C=O)c(Cl)nc2cc1C 58.2%, CC(C(=O)N1CCCc2c1c(=O)oc1ccc(O)cc21)N1CCc2ccccc2C1 (centres undefined) 69%, CN(C)c1cc2c(c(N(C)C)c1)C(=O)c1ccccc1C2=O 50.3%, CCOC(=O)c1ccc(NC2=CC(=O)C(=O)c3ccccc32)cc1 57.3%
